Experimental data as given in PubChem BioAssay AID1825 (The Scripps Research Institute Molecular Screening Center, 2009).
Out of some 290,000 compounds screened, about 2,300 (0.79%) were called active. The full list was thinned out, with actives kept by preference. A number with no mark means an inactive call. Cut-off read from the data, not from the text of the source: active = inhibition above about 22%; inactive = the rest.

Assay: IEC-6 cell viability reduction – luminescence, cytotoxicity control for KLF5 inhibitor project, primary screen (AID 1825);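 note: 0% = plate median of test compound wells and 100% = cytotoxic reference compound wells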
Conditions: IEC-6 cytotoxicity, at 5 µM, active compounds read high

Structure (SMILES)	inhibition
COc1ccccc1/C=C1\SC(=O)N(CCC(=O)N(C)C2CCS(=O)(=O)C2)C1=O (stereo unspecified)	-0.8%
COc1ccc(CN2CCC(n3nccc3NC(=O)CCCc3ccccc3)CC2)cc1C	2.8%
Cc1nn(CC(=O)N2CCCCC2)c(=O)c2nn(-c3ccccc3)c(C)c12	-5.3%
COc1cc(OC)nc(S(C)(=O)=O)n1	6.6%
Cc1nn(CCCC(=O)NCc2ccccc2Cl)c(=O)c2nccn12	-5.6%
O=S(=O)(NC1CCCC1)c1ccc(-n2cnnn2)cc1	-0.4%
Clc1cccc(N=C2NN=C(c3ccc4c(c3)OCCO4)CS2)c1	-1.6%
COc1ccc(NC(=O)/C(Cl)=C(/Cl)S(=O)Cc2ccc(C)cc2)cn1 (stereo unspecified)	99.6% (active)
O=C(Nc1nnc(C2CC2)s1)c1cc(Cl)sc1Cl	0.1%
CCCc1cc(=O)oc2c(C)c(OCC(=O)NCc3ccccn3)ccc12	-5.9%
Oc1cccc(/C=N/Nc2ccc(Cl)nn2)c1O	99.5% (active)
Cn1c(=O)cc(OCC(=O)N2CCN(c3ccccc3F)CC2)c2ccccc21	-5.1%
CC[C@H]1CN2CCc3cc(OC)c(OC)cc3[C@@H]2C[C@@H]1C[C@H]1NCCc2cc(OC)c(OC)cc21	98.9% (active)
CCOC(=O)C1=C(c2ccc(OC)cc2)C(=O)c2ccccc2C1=O	-1.7%
O=C(OCc1ccc(-c2ccccc2)cc1)c1cccc(O)c1	-3.8%
CC1(C)C(C=C(Cl)Cl)C1C(=O)N(Cc1ccc(Cl)cc1)C1CCS(=O)(=O)C1 (stereo unspecified)	-12.5%
Cc1ccccc1N1CC(C(=O)Nc2nnc(SCCC3OCCO3)s2)CC1=O (stereo unspecified)	-3.4%
CCOc1ccc(NC(=O)CC(Cc2ccc(Cl)cc2)C(=O)O)cc1 (stereo unspecified)	5.3%
COc1ccccc1NC(=O)c1ccc(C)s1	34.8% (active)
Cc1cc(C)nc(S/C=C/C(=O)c2ccccc2)n1	31.5% (active)
CC(C)NC(=S)N1CCN(C(c2ccccc2)c2ccccc2)CC1	-1.6%

Structure (SMILES)	inhibition
CN(C)CCCNC(=O)c1cc(C(=O)Cc2ccc(Cl)cc2)c[nH]1	2.2%
CC(C)(C)n1nnnc1C(c1ccccc1F)N1CCN(C(=O)c2ccco2)CC1 (stereo unspecified)	-4.7%
NS(=O)(=O)c1cccnc1Nc1cccc(Cl)c1	-0.6%
Cc1cccc(NC(=O)c2sc(-c3ccccc3)nc2-c2ccc([N+](=O)[O-])cc2)c1	-10%
CSc1ccccc1OCc1cc(C(=O)N2C[C@H]3CC[C@H]2C3)no1	1.9%
COc1ccc(/C=C(\C#N)c2c[nH]c3ccccc23)cc1	86.1% (active)
COc1ccc(N2C(=O)C(Cc3ccccc3)NC2=S)cc1 (stereo unspecified)	3.8%
Cc1c(/C=N\NC(=O)c2cc3ccccc3o2)c2ccccc2n1C	43.7% (active)
CCOC(=O)c1c(C)[nH]c2c1-c1ccccc1C(=O)C2=O	43.3% (active)
Cc1cc(C(=O)CCl)c(C)n1CC1COc2ccccc2O1 (stereo unspecified)	-0.4%
Cc1ccc(-c2csc(NC3OC(=O)c4ccccc43)n2)cc1 (stereo unspecified)	34.7% (active)
COc1ccccc1Oc1ccc(N/C=C2/CCCC2=O)cc1	-8.7%
Cc1ccc(S(=O)(=O)N2CCN(C)CC2)cc1	-1.1%
CC(C)C(=O)Nc1c2c(nn1-c1ccccc1)CSC2	-4.2%
O=C(Nc1nnc(C2CC2)s1)c1ccccn1	27.4% (active)
C/C(=N\N(C)C)c1ccc(OCCOc2ccc([N+](=O)[O-])cc2)cc1	2.8%
COc1ccc2oc(=O)cc(-c3cc4ccccc4o3)c2c1	2.8%
CCC(Cc1ccccc1)NS(=O)(=O)c1ccc2c(c1)NC(=O)CS2 (stereo unspecified)	2.9%
CC(C)C(=O)NCC(c1cccs1)S(=O)(=O)c1ccc(F)cc1 (stereo unspecified)	7.2%
CC(C)c1cc(C(=O)O)n[nH]1	1.7%
Cc1cc(C)n2nc(C(=O)NC(C)(C)C)nc2n1	3.3%

Structure (SMILES)	inhibition
O=C(Cc1ccc([N+](=O)[O-])cc1)Nc1ccc(C(=O)N2CCOCC2)cc1	-2.8%
COc1ccccc1C1C2=C(COC2=O)Nc2cc3c(cc21)OCO3 (stereo unspecified)	92.2% (active)
Cc1ccc(N2CC(C(=O)NCCS(=O)(=O)N3CCN(c4ccccc4)CC3)CC2=O)cc1 (stereo unspecified)	-4.2%
NS(=O)(=O)c1ccccc1NC(=O)c1c(O)c2ccccc2[nH]c1=O	-0.5%
O=C(O)c1cc([N+](=O)[O-])c(Nc2cccc3ccccc23)c([N+](=O)[O-])c1	4.7%
Cc1ccc(-n2c(SCC(=O)Nc3ncc(Cl)cc3Cl)nc3ccccc32)cc1	61.4% (active)
CSCc1nnc(NC(=O)c2ccc(S(=O)(=O)N3CCCCC3C)cc2)o1 (stereo unspecified)	-0.9%
COc1ccc(C(=O)Nc2cc(C)c(NC(=O)c3ccccc3OC)cn2)cc1	-2.8%
O=C(N/N=C/c1coc2ccccc2c1=O)c1cc2ccccc2o1	4.7%
O=C(C1CCCO1)N1CCC(c2nc3ccccc3[nH]2)CC1 (stereo unspecified)	-5.3%
CCc1c(C)nc2c(-c3ccccc3)c(C)nn2c1Nc1ccc(NC(C)=O)cc1	-10.5%
COc1ccc(N(C(=O)CNC(=O)c2ccco2)C(C(=O)NCC2CCCO2)c2ccccc2)cc1Cl (stereo unspecified)	4.1%
NC(=O)c1oc2ccccc2c1NC(=O)Cc1ccccc1	-3.9%
O=C(CN1CCCCCC1)Nc1ccc(Cl)cc1F	8.4%
CCOn1c(SC(C)C)nc2ccccc2c1=O	-3.8%
CC(C)(C)c1cc2cccnc2n1Cc1cccc(F)c1	-9.9%
COc1ccccc1N1CCN(C(=O)c2cc(=O)c3cc(C)ccc3o2)CC1	17.9%
Cc1nc(Cl)c2oc3ccccc3c2n1	-5.3%
CCOc1ccc(NC(=O)c2nc(SCC)ncc2Cl)cc1	12.7%
